Source: PubChem BioAssay
The entries come from a sample that favours hits as a whole.
ST2 inh: inhibitors of human ST2 (IL1RL1) binding to IL-33, primary screen, biochemical, AlphaLISA; Interleukin-1 receptor-like 1 (Homo sapiens), Q01638; AlphaLISA ST2-Fc/biotin-IL-33 interaction, 1 h; inhibition, % for hits at 17 µM; 2.3% of 78,000 active; AID 1259354, 2018; in the data active = inhibition above about 30%
Target sequence (Q01638 whole entry, looked up): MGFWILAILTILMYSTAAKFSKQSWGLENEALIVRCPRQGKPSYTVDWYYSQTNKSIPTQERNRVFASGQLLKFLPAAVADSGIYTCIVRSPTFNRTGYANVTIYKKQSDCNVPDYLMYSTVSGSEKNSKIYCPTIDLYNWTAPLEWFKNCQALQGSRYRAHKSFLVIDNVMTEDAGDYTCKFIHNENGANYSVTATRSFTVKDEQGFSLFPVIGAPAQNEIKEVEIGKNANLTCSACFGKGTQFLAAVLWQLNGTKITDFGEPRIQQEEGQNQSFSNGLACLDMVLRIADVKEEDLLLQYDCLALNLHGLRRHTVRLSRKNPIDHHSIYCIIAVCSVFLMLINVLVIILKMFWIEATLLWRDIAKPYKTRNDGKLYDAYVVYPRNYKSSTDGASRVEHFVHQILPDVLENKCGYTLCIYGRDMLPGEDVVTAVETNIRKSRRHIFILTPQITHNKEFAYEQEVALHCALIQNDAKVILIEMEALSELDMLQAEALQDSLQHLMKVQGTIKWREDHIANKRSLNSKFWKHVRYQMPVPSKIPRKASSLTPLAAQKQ
Numbers without * were called inactive; i = inactive; ! = not active in a repeat.

SMILES	ST2 inh
COc1cc(/C=C2/C(=O)N(c3ccc(Cl)c(Cl)c3)N=C2C)cc(OC)c1OC	55.0%*
NC(=O)[C@H](Cc1ccccc1)N1CC[C@H]2CN(C(=O)C3CCCCC3)CC[C@H]2CC1=O	i
Cc1cc(C=O)c(C)n1-c1ccc(C(=O)O)c(Cl)c1	i
CC(C)c1nccc(-c2c(-c3ccccc3)ncn2CC2CCCO2)n1 (configuration not stated)	i
CCOC(=O)c1c(NC(=O)c2ccc(Br)s2)sc2c1CCN(C)C2	i
COc1ccc(N2CCN(S(=O)(=O)c3ccc(OC)cc3)CC2)cc1	i
C(=C\c1cnc2n[nH]nc2c1)/c1ccccc1	i
COc1ccc(CN2CCN(c3ccccn3)CC2)cc1C	i
COc1ccc(CN2CC(OCc3ccccc3F)CN(C(=O)C(=O)c3ccccc3)CC2=O)cc1 (configuration not stated)	i
COc1cc(Br)cc(/C=C2\Sc3ccccc3C2=O)c1O	60.0%*
O=c1[nH]c2c(oc3ccccc32)c(-c2ccccc2)c1-c1ccccc1	i
COc1c(F)cccc1C(=O)N1CCC(O)(CN(C)C)C1 (configuration not stated)	i
COC(=O)c1cccc(NC(=S)N[C@H]2CO[C@H]3[C@@H]2OC[C@@H]3n2nnnc2Oc2cccc(N(C)C)c2)c1	i
COc1cc2c(cc1OC)C(C(=O)NC1CCCCC1)C(c1ccccc1F)N(C)C2=O (configuration not stated)	i
COc1cccc(CN2CCN(c3cccc(C)c3C)CC2)c1OC	i
O=Cc1cn(CC(=O)N2CCCC2)c2ccc(Br)cc12	i
COc1ccccc1/C=C1/SC(N2CCN(C)CC2)=NC1=O	i
COc1ccccc1/C=C1\SC(N2CC(C)OC(C)C2)=NC1=O (configuration not stated)	i
Cc1ccccc1NC(=O)CC(=O)NCc1ccc2nonc2c1	i
CN1CCN([C@H]2[C@@H]3OC[C@@H](O3)[C@@H](NC(=O)Nc3ccccc3)[C@@H]2O)CC1	35.0%*
CC1=C(C(=O)Nc2ccccn2)C(c2cccc([N+](=O)[O-])c2)C2=C(CCCC2=O)N1 (configuration not stated)	i
CC(C)NC(=O)CSc1nc(-c2ccc3c(c2)OCO3)nc2cc(=O)[nH]n12	i
CC(C)Cc1cc(CNC(=O)C2COc3ccccc3O2)no1 (configuration not stated)	i
O=C(Nc1ccccc1Br)c1cnccn1	i
COc1ccc(S(=O)(=O)N[C@@H]2CC[C@@H](N)C2)c2c1CCCC2	i
SMILES	ST2 inh
COc1cccc(/C=C2\N=C(SC)SC2=O)c1OCc1ccccc1	40.0%*
CC1=C(C(=O)Nc2ccccn2)C(c2cccc(Cl)c2)C2=C(CC(C)(C)CC2=O)N1 (configuration not stated)	i
COCC(=O)N1Cc2c(ncn2Cc2ccc(OC)cc2)C[C@H]1C(=O)OC	68.0%*
O=S(=O)(NCc1nc2cccnc2n1Cc1ccc(F)cc1)c1cccs1	i
N#C/C(=C\c1cccc(Br)c1)c1nc2ccccc2[nH]1	i
COc1cccc(OCC(O)Cn2ccnc2-c2nc[nH]c2C)c1 (configuration not stated)	i
COc1cccc(N2C(=O)NC3CC2(C)Oc2ccccc23)c1 (configuration not stated)	i
O=C(O)c1cccc(NC(=O)C(c2ccccc2)c2ccccc2)c1	i
Cc1ccc(-c2cnc3ccccc3n2)cc1[N+](=O)[O-]	i
Cc1cc(-c2ccc(S(=O)(=O)Nc3ccc(S(N)(=O)=O)cc3)s2)n[nH]1	i
COc1ccc(S(=O)(=O)NC2CCCCC2C)cc1OC (configuration not stated)	34.0%*!
O=C1OC(c2ccccc2)OC(=O)C1=Cc1ccc(-c2cc(C(=O)O)ccc2Cl)o1 (configuration not stated)	i
Cc1ccc(S(=O)(=O)N2CCN(Cc3nc4cccnc4n3-c3ccccc3)CC2)cc1Cl	i
COc1cccc2ccc(C3C(=O)c4ccccc4C3=O)nc12	i
CCc1cc(-c2ccc(OC)cc2C)ccc1NC(C)=O	i
CC(C)C1CN(C(=O)c2ccccc2-n2cncn2)CCC(=O)N1CC1CC1 (configuration not stated)	i
Cc1ccnc(Nc2nc(-c3ccc(O)c(O)c3)cs2)c1	44.0%*
CCOC(=O)c1c(C)oc2c(Cl)cc(NS(=O)(=O)c3ccc(C)cc3C)cc12	i
Cc1cccc(C2=N/C(=C\c3cccc(C(F)(F)F)c3)C(=O)O2)c1	32.0%*
COc1ccc(C(=O)N2CC[C@@H](CC(=O)O)[C@@H](CCN3CCCN(C(C)=O)CC3)C2)cc1	39.0%*
N#Cc1ccc(C2C=C(c3ccccc3)Oc3[nH]c(=O)[nH]c(=O)c32)cc1 (configuration not stated)	i
Cc1ccc(-c2nc3cnccn3c2NC2CCCCC2)o1	i
CC(C)SCCn1nc(C2CCCNC2)n(-c2ccccc2)c1=O (configuration not stated)	i
O=C(Nc1sc2c(c1C(=O)NCC1CCCO1)CCCC2)c1cccc([N+](=O)[O-])c1 (configuration not stated)	i
Cc1ccnc(CC(C)N(C)C(=O)c2cccnc2C)c1 (configuration not stated)	i
SMILES	ST2 inh
O=C(CN1C(=O)/C(=C\c2ccc(C(F)(F)F)cc2)Sc2ccccc21)NCCN1CCCC1	39.0%*
O=[N+]([O-])c1ccc(N2CCN(Cc3ccsc3)CC2)cc1	i
CN1CCCN(S(=O)(=O)NCc2ccccc2)CC1	i
O=C(NCc1cccs1)c1ccc2c(c1)N(Cc1c(F)cccc1Cl)C(=O)CS2	i
Cc1ccc(NC(=O)COc2c(C)ccc(C)c2C)c([N+](=O)[O-])c1	33.0%*
O=C(COc1ccc(Br)cc1)N1CCCC1	i
COC(=O)[C@@H]1Cc2ncn(Cc3ccc(Cl)cc3)c2CN1Cc1ccc(CO)o1	i
Cc1ccc(O)c(N=Cc2cc(Cl)cc(Cl)c2O)c1	i
CCN(CC)CCNC(=O)C1c2cc(OC)c(OC)cc2C(=O)N(C)C1c1ccc(OC)cc1 (configuration not stated)	i
Nc1cc(=O)[nH]c(SCC(=O)c2c(-c3ccccc3)[nH]c3ccccc23)n1	i
CN(C)CCCn1c(-c2ccc([N+](=O)[O-])cc2)csc1=Nc1ccccc1	51.0%*
COc1ccc(C2CC(=O)C3=C(C2)Nc2ccccc2NC3c2ccc(C)s2)cc1 (configuration not stated)	30.0%*
CCCN(CCC)S(=O)(=O)c1ccc(C)c([N+](=O)[O-])c1	i
NS(=O)(=O)c1ccc(-n2cccc2C=C2C(=O)NC(=O)NC2=O)cc1	i
CCOc1ccc(/C=C2\N=C(SC)SC2=O)cc1	44.0%*
COc1ccc(NC(=O)N[C@H]2[C@H](O)[C@@H](N3CCC(Cc4ccccc4)CC3)[C@@H]3OC[C@H]2O3)cc1	i
Cc1ccccc1N=Cc1cc([N+](=O)[O-])ccc1O	i
O=S(=O)(c1ccc(Cl)c(Cl)c1)N1CCCCC1	i
CC(=O)Oc1ccc(N2C(=O)C3C4c5ccccc5C(C)(c5ccccc54)C3C2=O)cc1 (configuration not stated)	i
